Rows were chosen to be rich in hits. Some 4.7% of all compounds tested hit in one or more screens of this group.
tim23-1 inh: growth inhibitors of tim23-1 mutant yeast, primary screen, luminescence, uHTS; S. cerevisiae tim23-1 growth, BacTiter-Glo luminescence, 24 h; inhibition, % at 20 µM; 330,000 tested, 1.3% active; AID 463212, 2010;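 active means growth inhibition of the mutant yeast at or above 50%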;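 further: temperature-sensitive mutant grown at 25 °C; plate controls were DMSO-treated mutant yeast for no effect and medium wells lacking yeast for full effect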
tim10-1 inh: growth inhibitors of tim10-1 mutant yeast, primary screen, luminescence, uHTS. 330,000 tested, 2.2% active. S. cerevisiae tim10-1 ts strain growth, BacTiter-Glo, 24 h. AID 463190, 2010. inhibition, % at 20 µM;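 active means inhibition of at least 40%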;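 further: mutant grown at 25 °C; 0% = DMSO wells with yeast and 100% = wells holding no yeast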
Calb FLC: C. albicans growth inhibition with fluconazole, primary screen, CaCi-2 strain, Alamar Blue fluorescence. growth inhibition, % (concentration not given with the values). 300,000 tested, 0.57% active. AID 1979, 2009. C. albicans CaCi-2 (fluconazole-resistant clinical isolate) + fluconazole, 48 h;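 active means growth inhibition above about 58% in most replicates, limit read from the data, passing the limit was not always enough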;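 further: all wells also contain fluconazole at 8 µg/ml as a sub-toxic cotreatment; 0% = median of DMSO wells and 100% = median of geldanamycin control wells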
TIM10 inh: growth inhibitors of isogenic TIM10 control yeast, primary screen, counter-screen for tim10-1 yeast inhibitor project, luminescence, uHTS; S. cerevisiae TIM10 strain growth, BacTiter-Glo luminescence, 24 h; inhibition, % at 10 µM; 330,000 tested, 1.4% active;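 active means inhibition of 40% or more at the single tested concentration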;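 further: wild-type TIM10 isogenic control strain grown at permissive 25 °C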
SKKanGAS inh: S. pyogenes SKKanGAS growth inhibitors in kanamycin, primary screen, streptokinase expression inhibitor project, SKKanGAS strain, BacTiter-Glo luminescence; 6 h; inhibition, % at 7.5 µM; 300,000 tested, 1.3% active;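 active means mean replicate score, as percent of positive control median, at least 50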;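 further: strain carries kanamycin resistance gene driven by streptokinase promoter and grows in 40 µg/ml kanamycin; loss of luminescence reflects streptokinase promoter inhibition or plain growth inhibition; 0% = median of DMSO wells and 100% = positive control at its reference dose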
PfHsp90 yeast 2: growth inhibition of PfHsp90-expressing yeast, primary screen, antimalarial PfHsp90 inhibitor project, S. cerevisiae, BacTiter-Glo luminescence, single point, set 2. BacTiter-Glo ATP, 48 h; yeast lacking PDR1 and PDR3 efflux regulators. inhibition, % at 9.4 µM. 310,000 tested, 0.32% active;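 active means every replicate shows inhibition above about 80%, whatever the replicate mean, limit read from the data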;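 further: 0% = DMSO neutral controls and 100% = 20 µM radicicol positive controls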
tim23-1 confirm: tim23-1 mutant yeast growth inhibitors, confirmation, luminescence, single concentration. AID 463218, 2010. shares compounds with tim23-1 inh. 4,400 tested, 83% active. S. cerevisiae tim23-1 growth, BacTiter-Glo luminescence, 24 h. inhibition, % at 20 µM;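 active means inhibition above about 39% in either of two replicate wells at 20 µM, limit read from the data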;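 further: temperature-sensitive tim23-1 mutant grown at 25 °C; 0% = DMSO wells with yeast and 100% = medium wells without yeast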
* = called active by the depositor; ? = inconclusive; nt = no result given; + = active, no number.

SMILES	tim23-1 inh	tim10-1 inh	Calb FLC	TIM10 inh	SKKanGAS inh	PfHsp90 yeast 2	tim23-1 confirm
CC(C)(C)c1nnc(N/N=C/c2ccccc2O)n(N)c1=O	62*	34	-31	37	24	-22	47*
CC1=NN(c2ccc(C)cc2)C(=O)/C1=C/c1ccc(-c2cc([N+](=O)[O-])ccc2O)o1	37	33	2	15	34	3	nt
CCOc1ccc(NC(=O)CCc2c(C)nn(-c3ccc(N4CCCCC4)nn3)c2C)cc1	26	25	16	-14	10	11	nt
Cc1ccc2nc(-c3ccc(NC(=S)NC4CC(C)(C)NC(C)(C)C4)cc3)sc2c1	70*	25	74*	29	58*	21	67*
COc1ccc(CCC(=O)OCC(=O)NCc2ccccc2)cc1	11	12	nt	-3	nt	34	nt
CSC1=N/C(=C\c2ccc(C)cc2)C(=O)S1	61*	29	-7	9	4	17	56*
Cc1onc(-c2ccccc2)c1C(=O)N1CCN(Cc2ccccc2)CC1	18	20	4	5	0	13	nt
CC(C)(C)N1C(=O)c2ccc(C(=O)Nc3nccs3)cc2C1=O	58*	5	-8	8	-4	-2	59*
O=C(CSC(=S)N1CCOCC1)Nc1nc(-c2ccccc2)c(-c2ccccc2)o1	11	12	13	-1	41	nt	nt
Nc1nnc(SCCCC(=O)c2ccc(F)cc2)s1	7	9	2	4	7	-13	nt
Cc1ccc(-c2nc3ccc(Cl)cc3c(=O)n2O)cc1	63*	8	106*	38	70*	15	55*
Cc1cccc(C(=O)OCC(=O)NC23CC4CC(CC(C4)C2)C3)c1O	56*	14	nt	38	nt	0	56*
Fc1ccc(-c2csc(Nc3ccccn3)n2)cc1	54*	18	-12	9	-3	3	41*
O=C(CCN1C(=O)c2ccccc2S1(=O)=O)N1CCN(c2cccc(Cl)c2)CC1	36	36	3	19	-8	nt	nt
O=C(NNC(=O)c1cc2ccccc2cc1O)Nc1ccc(Br)cc1	2	-20	6	-7	11	2	nt
Cn1c(C=O)c(C#CC(C)(C)O)c2ccccc21	61*	29	nt	38	nt	7	60*
O=C1CC(N2CCN(c3ccc(F)cc3)CC2)C(=O)N1c1ccc(F)cc1 (stereo not drawn)	11	1	1	3	5	-6	nt
CC(O)c1cccc(N=Cc2ccc3ccccc3c2O)c1 (stereo not drawn)	54*	-2	19	9	0	21	42*
O=c1c2cc(Br)ccc2nc(-c2ccccc2)n1O	60*	23	100*	10	33	14	50*
Cc1ccc(-c2nc3ccccc3c(=O)n2O)cc1	43	18	5	-2	15	24	nt
COc1ccc(C2/C(=C(/O)c3ccccc3)C(=O)C(=O)N2C)cc1OC (stereo not drawn)	1	1	3	-1	2	6	nt
O=c1c2ccccc2nc(-c2cccc(Cl)c2)n1O	59*	15	?	36	-8	-118	59*
COc1ccc(S(=O)(=O)N2CCN(Cc3cccc(OC)c3)CC2)cc1	55*	25	-7	21	1	10	43*
O=C(c1ccco1)N1CCN(c2ccc(F)cc2)CC1	8	-9	-17	3	-4	1	nt
CCC(=O)NC(C)c1cc(Cl)c2cccnc2c1O (stereo not drawn)	55*	31	nt	9	nt	-14	58*

Assay outcomes deposited in PubChem BioAssay by several laboratories.
